The values that follow come from PubChem BioAssay (NCATS).

A number with no mark means an inactive call. Records with an inconclusive call do not appear. Activity calls are given as the source filed them. Calls come from the whole dose curve; as a rule, active = well fitted curve in the direction sought with a large enough effect; inconclusive = small, poorly fitted or top-dose-only effect, or another doubt; inactive = no such curve, though single readings can be large; an effect the other way counts as inactive or inconclusive.

Experiment [1] can be described thus: qHTS of pediatric cancer cell lines to identify multiple opportunities for drug repurposing: Confirmatory screen for SK-N-SH cells (AID 1347129).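 Note: cells exposed to compound for 48 h before viability read; nearly all actives have a fitted effect of over 60% in size.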 Note: potency is the fitted concentration of half-maximal effect. The method in brief: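 Cells (500-1,000/well) in growth media were settled 5 h at 37 degrees C, then given compounds for 48 h. Viability was read as CellTiter-Glo luminescence. Primary runs used MIPE at 11 points (0.78 nM-46 µM) and NPC at 8 points (0.59 nM-46 µM); follow-ups used 11 points.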
Background: Quantitative high-throughput screening tests each substance at several concentrations.

The test system of experiment [2] is Zika virus NS2B-NS3 protease. The experiment is described as follows: Primary screen GU AMC qHTS for Zika virus inhibitors (AID 1347154).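 For activity change, negative = inhibition: 0% = no-inhibitor control and -100% = no-enzyme control.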 Note: nearly all actives have a fitted effect of over 70% in size. Note: potency is the fitted concentration of half-maximal effect. The essentials:
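Unlinked Zika NS2B hydrophilic domain/NS3 protease domain noncovalent complex (25 nM final) in 10 mM Tris-HCl pH 8.0, 0.01% Tween 20, with AMC peptide substrate. Fluorescence (ex 340, em 450 nm) change over 15 min, room temperature; percent inhibition fitted to 4-parameter Hill equation.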

Experiment [3] in a line: qHTS to identify inhibitors of the type 1 interferon - major histocompatibility complex class I in skeletal muscle: primary screen against the NCATS Pharmaceutical Collection (AID 1347407).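 Note: luminescence of HiBiT knocked into endogenous HLA-B as interferon-induced MHC class I level; % is set by controls: 0 for no effect and ±100 for the full control effect.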 The method in brief:
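Luminescence from HiBiT-tagged endogenous HLA-B*08:01 served as the read-out of IFN-beta-induced MHC class I in CRISPR-engineered C25cl48 myoblasts. Cells received 4 ng/ml IFN-beta plus compound (high final 46 uM, […]) for 24 h.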

For experiment [4], the target named is N-terminal Xaa-Pro-Lys N-methyltransferase 1 (Homo sapiens) (UniProt Q9BV86). The experiment is described as follows: qHTS Assay for Inhibitors of N-terminal methyltransferase 1 (NTMT1): LOPAC validation of the NTMT1 SAHH-coupled ThioGlo3 Assay (AID 1347143). For activity change, negative = inhibition: % is set by controls: 0 for no effect and ±100 for the full control effect. Note: nearly all actives have a fitted effect of over 70% in size. Note: potency is the fitted concentration of half-maximal effect. The method in brief:
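Fluorescence read-out (excitation 340nm, emission 450nm) of SAH-derived thiol, measured via SAHH coupling and ThioGlo3, taken immediately and after a 30 min room-temperature reaction, then normalized to the background read. Enzyme: NTMT1 at 125nM; cofactor SAM 100uM in the added reagent.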

Experiment [5] deals with Zika virus NS2B-NS3 protease (unlinked). Kind of experiment: Optimization of GU AMC qHTS for Zika virus inhibitors: Unlinked NS2B-NS3 protease assay (AID 1347151).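 For activity change, negative = inhibition: series mostly up to about 52 µM; 0% = no-inhibitor control and -100% = no-enzyme control.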 Note: nearly all actives have a fitted effect of over 80% in size. Note: potency is the fitted concentration of half-maximal effect. The method in brief:
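Unlinked protease (25 nM final); buffer 10 mM Tris-HCl pH 8.0 + 0.01% Tween 20; AMC substrate; 15 min RT, dark; Δfluorescence normalized to no-inhibitor/no-enzyme controls; 4-parameter Hill fit.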

Experiment [6] concerns the target Lysine-specific demethylase 5B (Homo sapiens) (UniProt Q9UGL1). Kind of experiment: Optimization screen for KDM5B Histone Demethylases FDH coupled qHTS against the LOPAC library (AID 1347166). Note: 0% is about no effect. The method in brief:
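KDM5BDeltaAP (200nM final) preincubated 10 min with compound, then 12.5uM H3K4Me3, 25uM a-ketoglutarate, ascorbate, Fe(II), NAD+ and FDH added; 50mM HEPES pH 7.5, 0.01% Tween-20. NADH fluorescence (340/450 nm) change over 30 min, room temperature.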

A short description of experiment [7]: qHTS to identify inhibitors of the type 1 interferon - major histocompatibility complex class I in skeletal muscle: primary screen against the NCATS LOPAC collection (AID 1347405).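 Note: lytic HiBiT luminescence reporting HLA-B protein level; % is set by controls: 0 for no effect and ±100 for the full control effect.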 The essentials: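 CRISPR-engineered immortalized human myoblasts (C25cl48) with HiBiT fused to endogenous HLA-B*08:01, stimulated with 4 ng/ml IFN-beta. LOPAC compounds tested as a 7-point 1:4.3 titration (top 46 uM final), 24 h at 37 C; lytic HiBiT luminescence read.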

A short description of experiment [8]: qHTS for inhibitors of adenylyl cyclases using a fission yeast platform: a pilot screen against the NCATS LOPAC library (AID 1347410).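 Note: plate controls were DMSO vehicle for no effect and DPI positive control for full effect.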 The method in brief:
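Fission yeast qHTS: CHP2027 cells (AC9-GNAS-PDE4D2, fbp1-GFP), 5x10^6 cells/mL working density, EMM + His/Lys/Ura; LOPAC at up to 57 µM final; 18 h dark, 30C; GFP by laser cytometry. DPI positive control, DMSO vehicle.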

The target in the next experiment is Furin (Homo sapiens) (UniProt P09958). The experiment is described as follows: Furin counterscreen qHTS for Zika virus inhibitors (AID 1347149).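 Note: purified recombinant full-length human furin enzyme at 5 nM; fluorescence gain from furin cutting a BOC-RVRR-AMC peptide substrate over 15 min; top concentration of the series differs between compounds; plate controls were no-inhibitor control for no effect and no-enzyme control for full effect; nearly all actives have a fitted effect of over 70% in size.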 The essentials: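 Fluorogenic cleavage of BOC-RVRR-AMC (2 microM final, Km ~15 µM) was monitored (ex 340, em 450 nm) at 37C after 15 min RT preincubation of 5 nM furin with compounds in HEPES pH 7.0 buffer with CaCl2 and Triton X-100. Percent inhibition was fitted to a 4-parameter Hill curve.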
(The purpose of a counterscreen is to sort out artefacts and off-target activity.)

Experiment [9] in a line: Confirmatory screen GU Rhodamine qHTS for Zika virus inhibitors qHTS (AID 1347157). Note: potency is the fitted concentration of half-maximal effect; nearly all actives have a fitted effect of over 70% in size. Particulars: purified enzyme assay, Rhodamine110 substrate fluorescence, 15 min. The method in brief: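 Enzyme 25 nM in Tris-HCl pH 8.0 + 0.01% Tween 20; compounds up to 114 microM, 15 min RT dark; + Rhod110 substrate 1.5 microM; read t0 and 15 min; delta fluorescence → % inhibition → 4-parameter Hill fit.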

Experiment [10] can be described thus: ZIKV-mCherry secondary qHTS for Zika virus inhibitors (AID 1347158). Note: top concentration of the series differs between compounds. The method in brief: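 Vero cells (5,000/well) were given compound, then infected with ZIKV-mCherry at MOI 1 for 48–72 h at 37 °C. After PFA fixation and Hoechst staining, imaging gave percent mCherry-positive cells. The positivity threshold was RFU above 450, 3 SD over negative controls.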

Experiment [11] can be described thus: Confirmatory screen NINDS Rhodamine qHTS for Zika virus inhibitors (AID 1347161). Note: potency is the fitted concentration of half-maximal effect; nearly all actives have a fitted effect of over 60% in size. The essentials:
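Each compound, titrated, sat 15 min with 25 nM linked protease before 1.5 microM Rhodamine110 substrate went in. Fluorescence gain over the next 15 min, in pH 8.0 Tris with Tween 20, gave Hill-fitted curves.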

Experiment [12] has as its system Zika virus NS2B-NS3 protease (linked). The experiment is described as follows: 384 well plate NINDS AMC confirmatory qHTS for Zika virus inhibitors (AID 1347163). Note: potency is the fitted concentration of half-maximal effect; nearly all actives have a fitted effect of over 50% in size. The essentials:
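Linked NS2B-NS3 protease (final 5 nM, 30 nM or 60 nM) was preincubated with compounds (final up to 1 mM) for ~15 minutes. Ac-VKTGKR-AMC substrate (final 30 microM) then reacted for 25 minutes at room temperature in the dark. Fluorescence (ex 355/em 460 nm) was normalized to no-enzyme and no-inhibitor controls.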

The subject of experiment [13] is Zika virus NS2B-NS3 protease (linked construct). Kind of experiment: 384 well plate NINDS Rhodamine confirmatory qHTS for Zika virus inhibitors (AID 1347164).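 Note: fluorescence from protease cleavage of Ac-LKRR-rhodamine 110 substrate; potency is the fitted concentration of half-maximal effect; nearly all actives have a fitted effect of over 65% in size.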 The method in brief:
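Enzyme (final 5/30/60 nM) + cpd (DMSO), ~15 min; add Ac-LKRR-Rd 10 microM final; 25 min RT, dark; FI ex 485/em 538; normalized to no-enzyme, no-inhibitor ctrls; aprotinin intraplate ctrl.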

Experiment [14] is described as follows: Tertiary RLuc qRT-PCR qHTS assay for Zika virus inhibitors (AID 1347169). Note: top concentration of the series differs between compounds; % is set by controls: 0 for no effect and ±100 for the full control effect; nearly all actives have a fitted effect of over 55% in size. The method in brief:
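Vero, 1,000 cells/well, o/n 37 C; cpd pinned in DMSO; ZIKV-RLuc Cambodian, MOI 1-2, 48-72 h 37 C; live-cell RLuc substrate, lum read at 1-1.5 h.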

For experiment [15], the system named is Zika virus NS2B-NS3 protease (unlinked complex). Kind of experiment: Primary screen GU Rhodamine qHTS for Zika virus inhibitors: Unlinked NS2B-NS3 protease assay (AID 1347159). Note: % is set by controls: 0 for no effect and ±100 for the full control effect; nearly all actives have a fitted effect of over 60% in size. The essentials: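 Percent inhibition derives from the 15-min fluorescence change (ex 480, em 540 nm), normalized to no-enzyme and no-inhibitor wells. Reactions contained 25 nM NS2B-NS3 complex and 1.5 microM substrate in 10 mM Tris-HCl pH 8.0.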

In experiment [16] the test system is Zika virus NS2B-NS3 protease (linked construct). Kind of experiment: Primary screen NINDS Rhodamine qHTS for Zika virus inhibitors (AID 1347160). For activity change, negative = inhibition: % is set by controls: 0 for no effect and ±100 for the full control effect. Note: nearly all actives have a fitted effect of over 55% in size. The essentials:
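In 10 mM Tris-HCl pH 8.0 containing 0.01% Tween 20, linked NS2B-NS3 protease (25 nM final) is exposed to test compounds for 15 min. Cleavage of 1.5 microM Rhodamine110 substrate is tracked by fluorescence over 15 min.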

Sequence of N-terminal Xaa-Pro-Lys N-methyltransferase 1 (Homo sapiens) (Q9BV86 whole entry, looked up): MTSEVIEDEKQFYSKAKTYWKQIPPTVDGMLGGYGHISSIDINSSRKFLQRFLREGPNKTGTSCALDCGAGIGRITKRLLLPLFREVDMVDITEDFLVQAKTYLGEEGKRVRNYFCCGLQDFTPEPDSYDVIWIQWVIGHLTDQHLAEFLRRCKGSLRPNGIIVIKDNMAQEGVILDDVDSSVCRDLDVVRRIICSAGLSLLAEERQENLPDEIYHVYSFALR
Sequence of Lysine-specific demethylase 5B (Homo sapiens) (Q9UGL1 whole entry, looked up): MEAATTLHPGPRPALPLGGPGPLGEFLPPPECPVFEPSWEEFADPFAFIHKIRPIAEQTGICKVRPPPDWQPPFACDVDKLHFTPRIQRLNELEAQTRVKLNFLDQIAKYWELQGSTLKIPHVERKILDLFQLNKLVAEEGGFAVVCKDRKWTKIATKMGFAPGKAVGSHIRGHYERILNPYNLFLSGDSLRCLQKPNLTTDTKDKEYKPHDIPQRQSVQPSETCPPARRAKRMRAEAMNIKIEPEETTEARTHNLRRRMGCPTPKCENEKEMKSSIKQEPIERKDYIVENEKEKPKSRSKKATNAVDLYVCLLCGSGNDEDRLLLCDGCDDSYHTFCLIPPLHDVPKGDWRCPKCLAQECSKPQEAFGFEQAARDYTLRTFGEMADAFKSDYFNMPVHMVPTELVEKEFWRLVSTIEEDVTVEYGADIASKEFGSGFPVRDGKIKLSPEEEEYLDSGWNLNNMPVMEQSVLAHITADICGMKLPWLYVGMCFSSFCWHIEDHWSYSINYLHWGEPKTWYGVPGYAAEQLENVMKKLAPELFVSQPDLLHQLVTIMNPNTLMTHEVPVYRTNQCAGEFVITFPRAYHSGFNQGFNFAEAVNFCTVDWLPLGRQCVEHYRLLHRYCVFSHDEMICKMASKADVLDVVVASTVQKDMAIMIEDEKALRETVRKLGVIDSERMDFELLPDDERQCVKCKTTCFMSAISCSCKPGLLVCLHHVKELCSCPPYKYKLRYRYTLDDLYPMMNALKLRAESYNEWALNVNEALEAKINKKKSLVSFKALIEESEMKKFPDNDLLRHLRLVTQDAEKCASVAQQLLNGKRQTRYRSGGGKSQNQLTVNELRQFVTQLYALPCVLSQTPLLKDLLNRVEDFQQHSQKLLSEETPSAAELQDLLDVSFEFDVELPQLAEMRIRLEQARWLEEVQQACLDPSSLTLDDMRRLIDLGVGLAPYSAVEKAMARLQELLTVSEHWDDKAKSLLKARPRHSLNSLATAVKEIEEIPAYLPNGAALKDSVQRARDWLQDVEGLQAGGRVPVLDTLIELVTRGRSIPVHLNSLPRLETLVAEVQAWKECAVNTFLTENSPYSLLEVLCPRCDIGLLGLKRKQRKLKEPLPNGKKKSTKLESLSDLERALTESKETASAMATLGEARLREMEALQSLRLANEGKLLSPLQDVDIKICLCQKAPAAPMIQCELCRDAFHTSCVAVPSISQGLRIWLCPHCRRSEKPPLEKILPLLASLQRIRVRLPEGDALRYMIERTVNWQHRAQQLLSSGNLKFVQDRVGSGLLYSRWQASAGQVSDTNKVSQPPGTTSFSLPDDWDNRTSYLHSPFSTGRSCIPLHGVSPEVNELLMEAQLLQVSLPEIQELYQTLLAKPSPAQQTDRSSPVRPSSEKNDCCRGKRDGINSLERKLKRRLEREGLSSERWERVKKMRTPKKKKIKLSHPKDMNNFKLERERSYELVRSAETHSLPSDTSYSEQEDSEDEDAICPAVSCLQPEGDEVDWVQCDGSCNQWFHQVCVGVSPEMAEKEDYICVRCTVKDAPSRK
Sequence of Furin (Homo sapiens) (P09958 whole entry, looked up): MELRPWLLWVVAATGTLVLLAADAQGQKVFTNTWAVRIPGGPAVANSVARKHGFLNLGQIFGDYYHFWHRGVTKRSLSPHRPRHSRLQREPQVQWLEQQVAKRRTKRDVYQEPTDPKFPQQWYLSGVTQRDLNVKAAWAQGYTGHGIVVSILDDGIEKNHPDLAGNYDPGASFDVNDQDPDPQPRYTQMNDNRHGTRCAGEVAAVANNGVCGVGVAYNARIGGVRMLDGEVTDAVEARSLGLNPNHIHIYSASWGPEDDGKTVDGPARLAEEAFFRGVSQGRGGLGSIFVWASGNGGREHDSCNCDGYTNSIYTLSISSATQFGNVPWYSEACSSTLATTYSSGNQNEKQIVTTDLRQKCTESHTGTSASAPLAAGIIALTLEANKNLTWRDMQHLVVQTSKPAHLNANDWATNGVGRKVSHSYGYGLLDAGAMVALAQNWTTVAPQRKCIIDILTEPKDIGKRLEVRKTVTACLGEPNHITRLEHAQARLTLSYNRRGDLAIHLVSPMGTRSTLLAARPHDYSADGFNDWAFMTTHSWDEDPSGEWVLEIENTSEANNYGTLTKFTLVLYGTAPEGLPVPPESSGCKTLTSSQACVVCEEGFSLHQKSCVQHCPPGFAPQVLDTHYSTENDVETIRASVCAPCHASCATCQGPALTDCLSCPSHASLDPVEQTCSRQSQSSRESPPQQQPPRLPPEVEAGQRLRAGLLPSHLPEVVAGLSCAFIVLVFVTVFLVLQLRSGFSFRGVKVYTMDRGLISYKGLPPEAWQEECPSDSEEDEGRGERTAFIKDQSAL

For `CS(=O)(=O)OCCCCOS(C)(=O)=O`, the Potency result in experiment [1], in experiment [2] and in experiment [3] was “inactive” in each case.
On to `O=C(O)c1cccnc1Nc1cccc(C(F)(F)F)c1`, for which the Potency entry in experiment [4], in experiment [5], in [2], in experiment [7] and in [3] was “inactive” throughout. Also, the result in experiment [6] and in [8] was inactive.
`O=C(CCc1ccc(O)cc1)c1c(O)cc(O)cc1O`: the Potency entry in experiment [1], in experiment [5] and in [7] was “inactive” in each case. Also, the call in experiment [8] was inactive.
For the compound `O=c1c(O)c(-c2cc(O)c(O)c(O)c2)oc2cc(O)cc(O)c12`, the Potency in experiment [4] is 5.01 µM (active); in experiment [5], 21.2 µM (active); in experiment [2] it was 9.61 µM (active); in [9], 17.8 µM (active); in experiment [11] it was 14.1 µM (active); in [12] it was 158 µM (active). In addition, in experiment [13], the Potency is 39.8 µM (active). Besides, the Potency result (in the experiment with Furin (Homo sapiens); in experiment [10]; in [7]) was “inactive” each time. In addition, the activity change, negative = inhibition in experiment [14] was 40.4% [at 3.57 µM]. Moreover, the compound was called inactive in experiment [8].
Regarding `CCOc1cc(CC(=O)N[C@@H](CC(C)C)c2ccccc2N2CCCCC2)ccc1C(=O)O`, the Potency entry in [1] and in experiment [2] was “inactive” throughout.
Turning to `COc1cc(C(C)=O)ccc1OCCCN1CCC(c2noc3cc(F)ccc23)CC1`, the Potency entry in experiment [1] and in [2] was “inactive” each time.
On to `C[C@@H](N)C1CCC(C(=O)Nc2ccncc2)CC1` (some centres not stated), for which the Potency result in [4], in [5], in [2] and in [7] was “inactive” throughout. The call in [6] and in [8] was inactive.
`O=C(c1ccccc1)c1ccc2n1CCC2C(=O)O` (configuration not stated): the Potency entry in [4], in experiment [5], in experiment [2], in experiment [7] and in experiment [3] was “inactive” throughout. Also, the call in [6] and in experiment [8] was inactive.
In the case of `CC1(C)C(=O)N(CCN2CCC(C(=O)c3ccc(F)cc3)CC2)c2ccccc21`, the Potency entry in experiment [4], in [5], in [2] and in experiment [7] was “inactive” in each case. In addition, the compound was called inactive in [6] and in experiment [8].
For `Nc1ncn([C@H]2C[C@H](O)[C@@H](CO)O2)c(=O)n1`, the Potency entry in experiment [1], in [2] and in experiment [3] was “inactive” each time.
`CN(C)c1ccc2nc3ccc(=[N+](C)C)cc-3sc2c1`: the Potency in experiment [1] was 4.18 µM (active). In addition, in [2], the Potency result was “inactive”.
Consider `O=C(NCC1CCCCN1)c1cc(OCC(F)(F)F)ccc1OCC(F)(F)F` (configuration not stated), for which the Potency result in experiment [1], in experiment [2] and in experiment [3] was “inactive” throughout.
Consider `c1cnc2cc3c(cc2n1)C1CNCC3C1`, for which the Potency result in [1], in experiment [5], in [2], in experiment [15], in experiment [16] and in experiment [7] was “inactive” throughout. In [3], the Potency entry was “inactive”. Besides, the call in experiment [8] was inactive.
In the case of `Cc1ccc(NC(=O)c2ccc(CN3CCN(C)CC3)cc2)cc1Nc1nccc(-c2cccnc2)n1`, the Potency entry in experiment [1], in experiment [2], in [15] and in [16] was “inactive” in each case.
For the compound `COc1ccccc1N1CCN(CCN(C(=O)C2CCCCC2)c2ccccn2)CC1`, the Potency entry in experiment [4], in [5], in experiment [2], in [15], in experiment [16] and in experiment [7] was “inactive” throughout. Besides, the call in [6] and in experiment [8] was inactive.
